# CYP2C19 inhib – blockers of cytochrome P450 2C19 activity – biochemical, luminescence, ADME assay, primary screen; CYP2C19 Supersomes, luciferin-H EGE luminescence, 30 min; inhibition, % at 5 µM; actives 21% (n = 96,000); AID 778, 2007;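 active means CYP2C19 inhibition above a set limit at 5 µM in the primary screen, cut at about 50% in these data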;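 further: plate controls were negative control wells for no effect and 2.5 mM tranylcypromine positive control for full effect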
# CYP2C9 inhib – blockers of cytochrome P450 2C9 activity – biochemical, luminescence, ADME assay, primary screen; P11712; inhibition, % at 5 µM; actives 20% (n = 96,000); CYP2C9 Supersomes, luciferin-H conversion;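 active means blocking of liver enzyme CYP2C9 beyond about 50% at 5 µM, limit read from the data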
# Target sequence (P11712 whole entry, looked up): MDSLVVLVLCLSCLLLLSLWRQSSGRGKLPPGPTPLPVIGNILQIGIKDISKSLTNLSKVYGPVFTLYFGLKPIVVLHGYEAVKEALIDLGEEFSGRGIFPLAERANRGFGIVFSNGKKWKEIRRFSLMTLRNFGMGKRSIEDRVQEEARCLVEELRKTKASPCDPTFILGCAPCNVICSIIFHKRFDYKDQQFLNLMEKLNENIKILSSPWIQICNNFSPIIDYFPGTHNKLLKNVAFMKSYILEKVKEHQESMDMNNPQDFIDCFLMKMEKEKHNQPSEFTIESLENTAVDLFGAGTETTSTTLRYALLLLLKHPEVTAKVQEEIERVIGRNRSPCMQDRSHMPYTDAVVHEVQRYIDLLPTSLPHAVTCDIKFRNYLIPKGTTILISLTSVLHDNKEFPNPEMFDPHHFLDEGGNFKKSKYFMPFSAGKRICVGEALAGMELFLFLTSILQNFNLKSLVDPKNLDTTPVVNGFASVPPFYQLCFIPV
# Cav32 inh – Cav3.2 calcium influx blockers – cell-based, Fluo-4 calcium fluorescence, FDSS, MLSMR library, primary screen. Voltage-dependent T-type calcium channel subunit alpha-1H (Homo sapiens), O95180. Cav3.2-expressing cells; hits give low values. B-score at 10 µM. actives 4% (n = 100,000). AID 449739, 2010;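 active means single-dose well whose peak fluorescence ratio is a statistical outlier from its plate by either plate-standardised score or position-corrected B-score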
# CYP2C9 activ – human CYP2C9 activators, primary screen, biochemical, luminescence | Cytochrome P450 2C9 (Homo sapiens), P11712 | recombinant CYP2C9, luciferin-H conversion; hits give high values; factor 1 = untreated enzyme, 0 = blocked | activation factor at 5 µM | actives 1.4% (n = 96,000);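 active means activation factor of 2 or more for CYP2C9 at a 5 µM dose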;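 further: 0 = sulfaphenazole-blocked wells and 1 = vehicle-only wells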
# CYP2C19 act – human CYP2C19 activators, primary screen, biochemical, luminescence; AID 1025, 2008; activation factor at 5 µM; 96,000 tested, under 10 active; recombinant CYP2C19, luciferin-H EGE luminescence; hits give high values; 0 = fully inhibited enzyme, 1 = untreated enzyme; Cytochrome P450 2C19 (Homo sapiens), P33261;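 active means activation factor of at least 2 at 5 µM in the primary screen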;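 further: 0 = wells with 2.5 mM tranylcypromine and 1 = vehicle-only wells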
# Numbers without * were called inactive; . = not tested or not shown. An excerpt weighted towards active compounds, which were near 27% of everything screened.
SMILES,CYP2C19 inhib,CYP2C9 inhib,Cav32 inh,CYP2C9 activ,CYP2C19 act
COc1ccc(NC(=O)c2oc3ccccc3c2NC(=O)C2CC2)cc1,33,-5,-0.67,1.1,0.7
CCN1C(=O)/C(=C/c2ccc(C)s2)SC1=Nc1ccc(OC)cc1,29,47,-0.65,0.5,0.7
Cc1ccc(/C(C#N)=C\c2cn(C)c3ccccc23)cc1,80*,92*,-1.5,0.1,0.2
CCOC(=O)C(CC)Sc1nnc(COc2ccc(C)cc2)n1-c1ccccc1 (stereo not given),.,.,-7.3*,.,.
CCCCCCn1c(=O)c(-c2ccccc2)c(O)c2ccccc21,35,76*,-7.1*,0.2,0.6
C=CCc1cc(C)ccc1OCCn1ccnc1,96*,95*,0.068,0.1,0
Cc1sc2nc(SCC(=O)N3CCCC3)[nH]c(=O)c2c1C,-1,24,0.2,0.8,1
CCC(C)(C(=O)NC1CCCCC1)N(C(=O)c1cnccn1)c1c(C)n(C)n(-c2ccccc2)c1=O (stereo not given),-2,0,0.99,1,1
CC(=O)c1cccc(NC(=O)c2ccc(N(Cc3ccc(C)cc3)S(C)(=O)=O)cc2)c1,85*,85*,-0.16,0.1,0.1
Nc1nc(NC(=O)c2cccnc2)nn1-c1ccccc1,13,3,-1.4,1,0.9
COc1ccc(C(=O)Nc2ccccc2-c2nnn(CC(=O)NCc3ccco3)n2)cc1,31,75*,0.56,0.3,0.7
O=C(O)c1ccc(NS(=O)(=O)c2ccc3c(c2)OCCO3)cc1,-17,-19,-0.31,1.2,1.2
O=C(c1ccccc1F)N1CCN(Cc2ccccc2F)CC1,96*,59*,0.61,0.4,0
O=c1c2cc3c(cc2[nH]c(=S)n1Cc1ccco1)OCO3,78*,11,.,0.9,0.2
CCCN(CCO)Cc1cccc(Oc2ccccc2)c1,42,4,-1.1,1,0.6
COC(=O)c1sc(NC(=O)CSc2nnnn2-c2ccc(C)cc2C)nc1C,48,2,-0.68,1,0.5
CC(C)CCNC(=O)CCCOc1ccccc1,54*,-12,-0.02,1.1,0.5
O=C(Nc1ccc(Cl)cc1)N1CCCC1,18,3,0.53,1,0.8
Cc1cc(NC(=O)CCC(=O)N(c2ccccc2)C(C(=O)NC2CCCC2)c2cccs2)no1 (stereo not given),77*,70*,-1.2,0.3,0.2
O=C(O)C1CC=CCC1C(=O)NCCc1cccc(Cl)c1 (stereo not given),6,-10,-0.26,1.1,0.9
CCOC(=O)CSC1=C(C#N)C(c2ccc(C)cc2)C2=C(CCCC2=O)N1 (stereo not given),21,78*,0.88,0.2,0.8
Cn1c(=O)[nH]c(=O)c2c1nc(N1CCOCC1)n2CC(O)COc1ccccc1 (stereo not given),18,75*,1.5,0.2,0.8
O=C(Nc1nnc(-c2ccc(F)cc2)o1)c1ccco1,.,.,-0.6,.,.
COc1cc(OC)c(-c2nn3c(-c4cccnc4)nnc3s2)cc1OC,14,26,.,0.7,0.9
COC(=O)N1CC(=O)N(OC)C1c1ccc(Cl)cc1Cl (stereo not given),87*,-7,0.84,1.1,0.1
SMILES,CYP2C19 inhib,CYP2C9 inhib,Cav32 inh,CYP2C9 activ,CYP2C19 act
CC1(C)Cc2c(c(N3CCOCC3)nc3snc(N)c23)CO1,-1,35,1.7,0.7,1
Cc1cc(C)c(C)c(OCCCCn2cnc3ccccc3c2=O)c1,15,-17,-1.7,1.2,0.8
O=C(Nc1ccccc1)N1CCC(C(=O)N2CCN(S(=O)(=O)c3cccc(F)c3)CC2)CC1,-9,-13,0.61,1.1,1.1
CCn1c(=O)cc(SCC(=O)N2CCN(C3CCCCC3)CC2)c2ccccc21,65*,-143,1.7,2.4*,0.4
CC(C)n1nc(C(=O)NCCc2ccc(S(N)(=O)=O)cc2)c2ccccc2c1=O,9,63*,0.55,0.4,0.9
CCOc1ccc(NC(=O)C2CC=CCC2C(=O)O)cc1 (stereo not given),-8,-8,-0.046,1.1,1.1

# Screening results: PubChem, several laboratories
